Data published in PubChem BioAssay (NCI).
Compounds without any hit were thinned out: in the full panel of roughly 79,000, 15% have a hit. Unmarked numbers belong to inactive results. Activity calls are given as the source filed them. Cut-off read from the data, not from the text of the source: active = growth inhibition above about 70%; inactive = the rest.

Assay: NCI Yeast Anticancer Drug Screen. Data for the mgt1 strain (AID 153)
Conditions: S. cerevisiae mgt1 mutant growth inhibition; at 33.0 µM; hits give high values
In short: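 Compounds were applied to mgt1 mutant yeast, and growth was then compared against vehicle-treated control cultures to give percent inhibition.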
`Nc1cc(N)c(N=Nc2cccc3c(S(=O)(=O)O)cccc23)cc1N=Nc1cc([N+](=O)[O-])ccc1O` showed a growth inhibition of 12%. In the case of `Nc1ccc(F)cc1S`, the growth inhibition was 92% (active). In the case of `Brc1ccccc1-c1ncc(-c2ccccc2)o1`, the growth inhibition was 73% (active). Compound `COc1cc(C2SCC(=O)N2c2ccc(-c3ccc(-n4c(-c5ccccc5)nc5ccccc5c4=O)cc3)cc2)ccc1O` (configuration not stated) has a growth inhibition of 2%. Compound `Nc1ncnc2c1ncn2C1OC(CO)CC1O` (configuration not stated) has a growth inhibition of 62%. With `COc1cc(CSc2ccc(O)cc2)cc(O)c1O` the growth inhibition was 0%. For `CCOC(=O)C1N=[N+](c2ccccc2)C(=O)/C1=C\n1c(=S)[nH]c2ccc([N+](=O)[O-])cc21` (configuration not stated), the growth inhibition was -11%. With `CNC(=O)OCc1c(COC(=O)NC)c2n(c1C)-c1ccc(OC)cc1CCC2` the growth inhibition was 98% (active). Compound `O=C(NNc1ccccc1)c1ccc(Cl)c(Cl)c1` has a growth inhibition of 8%. With `Cc1ccc(CC2(OCCN(C)C)CCC(C(C)(C)C)CC2)cc1` (configuration not stated) the growth inhibition was 84% (active). With `C[C@]12CC[C@H](O)CC1=CC[C@@H]1C2CC[C@]2(C)C(=O)NC(=O)CC12` (some centres not stated) the growth inhibition was 94% (active). For `CCCC/C=C/C(C)(C(=O)OCC)C(=O)OCC`, the growth inhibition was -2%. `CCc1c(Cl)c(C)cc(O)c1Cl` showed a growth inhibition of 49%. `O=C(/C=C(/c1ccccc1)N1CCCCC1)c1ccccc1` gave a growth inhibition of 10%. With `CCCC(=O)Oc1ccc(/C=N/NC(N)=S)nc1` the growth inhibition was -6%. For `CCc1nc2ccc(NCCN(C)C)c3c(=O)c4ccccc4n1c23`, the growth inhibition was 23%. In the case of `COc1c(O)c(C=O)c(Br)c(C=O)c1O`, the growth inhibition was 30%. Work on `Cc1nc2ccccc2nc1NNc1ccccc1` yielded a growth inhibition of -13%.

Same assay, conditions: S. cerevisiae mgt1 mutant growth inhibition; at 100.0 µM; hits give high values
In the case of `CN(C)c1ccc(C2CC(C)(O)Oc3cc4c(cc32)OCO4)cc1` (configuration not stated), the growth inhibition was 48%. With `COc1oc(C(=O)NC2CCCCC2)c(-c2ccc(Cl)cc2)c1S(=O)(=O)c1ccccc1` the growth inhibition was 86% (active). For `C[Si](C)(C)/C=C/CCNC(C#N)c1ccccc1` (configuration not stated), the growth inhibition was 94% (active). For `CCOc1ccc(NC(=O)C2=C(C)NC(C)=C(C(=O)Nc3ccc(OCC)cc3)C2c2cccc([N+](=O)[O-])c2)cc1`, the growth inhibition was 92% (active). For `CC1(C)CC(=O)C(/C=N/c2nc(-c3ccccc3)cs2)=C(O)C1`, the growth inhibition was 77% (active). With `CC(=O)Nc1ccc2c(c1)Cc1cc(N=C3C=CC(=O)O3)ccc1-2` the growth inhibition was 99% (active). For `O=C1C=C(Cl)C(=O)C(c2ccc(Cl)cc2)=C1`, the growth inhibition was 97% (active). For `CNCCCNc1c2ccccc2nc2cccc([N+](=O)[O-])c12`, the growth inhibition was 97% (active). In the case of `CCCCCCCCCCCC(O)S(=O)(=O)O` (configuration not stated), the growth inhibition was 70% (active). With `CC(C)OC(=O)c1ccc(CCc2cc(O)c(Br)cc2O)cc1` the growth inhibition was 94% (active). In the case of `CCc1cc(O)c(Cl)c(C)c1Cl`, the growth inhibition was 96% (active). Work on `C(=Nc1ccc(-c2cc(-c3ccccc3)nc3ccc4ccccc4c23)cc1)c1ccccc1` yielded a growth inhibition of 47%. For `CSc1nc(C)c(CCOC(C)=O)c(N=P(c2ccccc2)(c2ccccc2)c2ccccc2)n1`, the growth inhibition was 90% (active). In the case of `COC1=C(OC)C(=O)C(Sc2ccc3ccccc3c2)=CC1=O`, the growth inhibition was 92% (active). `COc1nc2c(c(=O)n1C)N=C(c1ccccc1)[C@H](C(CC(=O)c1ccccc1)c1ccccc1)C(c1ccccc1)N2` (some centres not stated) showed a growth inhibition of 60%. With `Cc1cc(-c2cc(C)c(O)c(C(C)(C)C)c2)cc(C(C)(C)C)c1O` the growth inhibition was 57%. For `Nc1cc(N)c(N=Nc2cccc3c(S(=O)(=O)O)cccc23)cc1N=Nc1cc([N+](=O)[O-])ccc1O`, the growth inhibition was 65%. For `Nc1ccc(F)cc1S`, the growth inhibition was 98% (active). For `Brc1ccccc1-c1ncc(-c2ccccc2)o1`, the growth inhibition was 78% (active). With `COc1cc(C2SCC(=O)N2c2ccc(-c3ccc(-n4c(-c5ccccc5)nc5ccccc5c4=O)cc3)cc2)ccc1O` (configuration not stated) the growth inhibition was 28%. With `Nc1ncnc2c1ncn2C1OC(CO)CC1O` (configuration not stated) the growth inhibition was 89% (active). Work on `COc1cc(CSc2ccc(O)cc2)cc(O)c1O` yielded a growth inhibition of 2%. In the case of `CCOC(=O)C1N=[N+](c2ccccc2)C(=O)/C1=C\n1c(=S)[nH]c2ccc([N+](=O)[O-])cc21` (configuration not stated), the growth inhibition was 5%. For `CNC(=O)OCc1c(COC(=O)NC)c2n(c1C)-c1ccc(OC)cc1CCC2`, the growth inhibition was 99% (active). With `O=C(NNc1ccccc1)c1ccc(Cl)c(Cl)c1` the growth inhibition was 23%. For `Cc1ccc(CC2(OCCN(C)C)CCC(C(C)(C)C)CC2)cc1` (configuration not stated), the growth inhibition was 99% (active). With `C[C@]12CC[C@H](O)CC1=CC[C@@H]1C2CC[C@]2(C)C(=O)NC(=O)CC12` (some centres not stated) the growth inhibition was 96% (active). Work on `CCCC/C=C/C(C)(C(=O)OCC)C(=O)OCC` yielded a growth inhibition of 16%. In the case of `CCc1c(Cl)c(C)cc(O)c1Cl`, the growth inhibition was 95% (active). In the case of `O=C(/C=C(/c1ccccc1)N1CCCCC1)c1ccccc1`, the growth inhibition was 87% (active). With `CCCC(=O)Oc1ccc(/C=N/NC(N)=S)nc1` the growth inhibition was -14%. `CCc1nc2ccc(NCCN(C)C)c3c(=O)c4ccccc4n1c23` showed a growth inhibition of 40%. In the case of `COc1c(O)c(C=O)c(Br)c(C=O)c1O`, the growth inhibition was 82% (active). With `Cc1nc2ccccc2nc1NNc1ccccc1` the growth inhibition was 26%.
